Measurements from the supplement of paper PMC10849652.
About 7,900 targets were measured; listed, in parts, are those with a hit and a random draw of the rest. About 0.6% of all pairs of compound and target were hits. A number with no mark means an inactive call.

Compound: CC(C)C[C@@H](C=O)NC(=O)[C@H](CC(C)C)NC(=O)[C@H](CC(C)C)NC(=O)OCc1ccccc1
Test: log2 fold change, soluble protein after heating vs DMSO (PISA); higher = thermal stabilisation; K562 cells, 10 uM, 30 min; active = over 0.2 and 3.5 SD of the protein, either way, in both replicates (recomputed)
Outline: (§1)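 Thermal stability values are relative to control samples and come from duplicates. They are expressed as log2 fold changes. For measurement, K562 cells (2×10^6 cells/mL) received 10 μM compound for 30 min, and aliquots were heated for 3 min over 48°C-58°C, pooled, and extracted at 4°C in PBS with 0.5% NP-40. Soluble protein, the supernatant after 21,000xg for 90 min, was quantified by TMTpro 16plex LC-MS/MS with equalised channel sums.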

Chain of UniProt P42785 (P42785 whole entry, looked up): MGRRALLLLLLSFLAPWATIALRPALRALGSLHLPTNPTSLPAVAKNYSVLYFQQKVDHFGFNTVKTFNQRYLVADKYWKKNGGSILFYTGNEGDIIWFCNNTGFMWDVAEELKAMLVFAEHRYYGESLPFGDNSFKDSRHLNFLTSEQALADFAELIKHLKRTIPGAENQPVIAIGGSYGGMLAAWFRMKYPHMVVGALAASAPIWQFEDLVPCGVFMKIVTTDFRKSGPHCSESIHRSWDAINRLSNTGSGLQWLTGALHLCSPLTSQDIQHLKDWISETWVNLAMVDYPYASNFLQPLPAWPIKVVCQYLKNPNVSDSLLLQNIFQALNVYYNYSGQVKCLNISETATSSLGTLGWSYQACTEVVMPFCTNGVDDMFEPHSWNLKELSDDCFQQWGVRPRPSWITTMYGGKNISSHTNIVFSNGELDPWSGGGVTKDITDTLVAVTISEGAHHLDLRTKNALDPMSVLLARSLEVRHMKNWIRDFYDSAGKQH
Chain of UniProt Q32M88 (Q32M88 whole entry, looked up): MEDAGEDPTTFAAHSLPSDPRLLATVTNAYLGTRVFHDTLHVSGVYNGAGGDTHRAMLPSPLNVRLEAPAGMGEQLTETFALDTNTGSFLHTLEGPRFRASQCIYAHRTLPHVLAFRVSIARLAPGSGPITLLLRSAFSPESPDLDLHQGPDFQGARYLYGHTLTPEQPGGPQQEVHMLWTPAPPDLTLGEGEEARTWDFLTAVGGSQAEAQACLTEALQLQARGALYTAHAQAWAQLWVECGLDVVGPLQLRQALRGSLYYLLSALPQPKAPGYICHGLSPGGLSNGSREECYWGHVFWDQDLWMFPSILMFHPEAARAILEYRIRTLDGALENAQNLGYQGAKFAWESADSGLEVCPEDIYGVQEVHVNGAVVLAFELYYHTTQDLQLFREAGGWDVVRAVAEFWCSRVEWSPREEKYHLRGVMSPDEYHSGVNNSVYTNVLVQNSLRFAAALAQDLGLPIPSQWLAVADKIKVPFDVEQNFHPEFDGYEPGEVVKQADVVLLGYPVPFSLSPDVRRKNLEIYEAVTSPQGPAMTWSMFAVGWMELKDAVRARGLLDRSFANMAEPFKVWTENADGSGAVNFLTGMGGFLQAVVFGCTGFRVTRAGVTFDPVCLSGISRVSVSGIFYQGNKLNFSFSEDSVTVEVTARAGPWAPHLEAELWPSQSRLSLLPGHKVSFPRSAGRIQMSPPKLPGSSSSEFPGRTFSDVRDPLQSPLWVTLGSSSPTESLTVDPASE
Chain of UniProt P28072 (P28072 whole entry, looked up): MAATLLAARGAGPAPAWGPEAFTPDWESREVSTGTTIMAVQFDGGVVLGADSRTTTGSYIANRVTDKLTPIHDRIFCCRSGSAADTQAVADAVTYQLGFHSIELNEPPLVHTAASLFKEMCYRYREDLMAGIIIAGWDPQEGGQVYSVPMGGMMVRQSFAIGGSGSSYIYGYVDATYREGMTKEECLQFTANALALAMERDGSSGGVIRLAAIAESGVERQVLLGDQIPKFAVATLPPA
Chain of UniProt Q16512 (Q16512 whole entry, looked up): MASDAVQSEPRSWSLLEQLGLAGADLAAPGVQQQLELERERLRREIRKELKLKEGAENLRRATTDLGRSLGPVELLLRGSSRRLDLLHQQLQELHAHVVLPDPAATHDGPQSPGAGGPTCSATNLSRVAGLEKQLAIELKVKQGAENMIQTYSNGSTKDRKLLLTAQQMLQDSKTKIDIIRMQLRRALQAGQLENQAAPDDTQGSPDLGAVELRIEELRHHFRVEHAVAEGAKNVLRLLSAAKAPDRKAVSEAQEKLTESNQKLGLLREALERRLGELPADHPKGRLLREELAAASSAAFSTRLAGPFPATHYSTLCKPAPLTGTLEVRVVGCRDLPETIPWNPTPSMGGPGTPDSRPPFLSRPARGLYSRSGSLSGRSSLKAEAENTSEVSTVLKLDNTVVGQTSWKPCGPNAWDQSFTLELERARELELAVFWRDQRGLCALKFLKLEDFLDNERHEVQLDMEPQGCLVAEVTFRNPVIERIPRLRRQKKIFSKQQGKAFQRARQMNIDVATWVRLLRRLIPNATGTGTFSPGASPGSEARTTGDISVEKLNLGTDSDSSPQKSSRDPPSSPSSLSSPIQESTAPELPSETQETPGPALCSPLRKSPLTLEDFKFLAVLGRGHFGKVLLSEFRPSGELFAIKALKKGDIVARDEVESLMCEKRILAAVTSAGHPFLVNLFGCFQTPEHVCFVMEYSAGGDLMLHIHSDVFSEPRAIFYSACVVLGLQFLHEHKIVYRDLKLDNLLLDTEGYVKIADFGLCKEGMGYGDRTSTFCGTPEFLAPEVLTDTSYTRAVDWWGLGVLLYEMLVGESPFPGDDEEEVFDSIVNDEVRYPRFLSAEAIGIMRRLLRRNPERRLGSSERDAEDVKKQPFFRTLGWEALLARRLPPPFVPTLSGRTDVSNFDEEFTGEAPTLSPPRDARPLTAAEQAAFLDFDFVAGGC
Chain of UniProt P35227 (P35227 whole entry, looked up): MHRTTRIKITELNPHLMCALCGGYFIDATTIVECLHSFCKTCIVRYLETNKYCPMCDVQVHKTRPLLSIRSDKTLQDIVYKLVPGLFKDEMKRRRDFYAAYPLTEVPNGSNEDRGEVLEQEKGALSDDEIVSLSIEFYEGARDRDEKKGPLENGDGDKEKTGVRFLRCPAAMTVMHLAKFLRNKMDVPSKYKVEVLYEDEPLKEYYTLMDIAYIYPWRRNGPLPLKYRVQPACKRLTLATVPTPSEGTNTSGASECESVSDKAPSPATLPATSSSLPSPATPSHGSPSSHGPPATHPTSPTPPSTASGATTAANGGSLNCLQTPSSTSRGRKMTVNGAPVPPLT
Chain of UniProt P31321 (P31321 whole entry, looked up): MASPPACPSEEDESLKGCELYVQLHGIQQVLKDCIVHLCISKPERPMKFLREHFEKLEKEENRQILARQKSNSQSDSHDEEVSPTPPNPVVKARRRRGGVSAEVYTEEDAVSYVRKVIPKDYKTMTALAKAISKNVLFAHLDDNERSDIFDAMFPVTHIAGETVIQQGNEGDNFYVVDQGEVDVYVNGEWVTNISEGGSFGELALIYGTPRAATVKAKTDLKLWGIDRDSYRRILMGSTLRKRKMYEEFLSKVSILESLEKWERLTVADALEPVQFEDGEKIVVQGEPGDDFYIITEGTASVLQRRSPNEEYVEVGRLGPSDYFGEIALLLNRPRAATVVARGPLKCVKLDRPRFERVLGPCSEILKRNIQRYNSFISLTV
Chain of UniProt Q16513 (Q16513 whole entry, looked up): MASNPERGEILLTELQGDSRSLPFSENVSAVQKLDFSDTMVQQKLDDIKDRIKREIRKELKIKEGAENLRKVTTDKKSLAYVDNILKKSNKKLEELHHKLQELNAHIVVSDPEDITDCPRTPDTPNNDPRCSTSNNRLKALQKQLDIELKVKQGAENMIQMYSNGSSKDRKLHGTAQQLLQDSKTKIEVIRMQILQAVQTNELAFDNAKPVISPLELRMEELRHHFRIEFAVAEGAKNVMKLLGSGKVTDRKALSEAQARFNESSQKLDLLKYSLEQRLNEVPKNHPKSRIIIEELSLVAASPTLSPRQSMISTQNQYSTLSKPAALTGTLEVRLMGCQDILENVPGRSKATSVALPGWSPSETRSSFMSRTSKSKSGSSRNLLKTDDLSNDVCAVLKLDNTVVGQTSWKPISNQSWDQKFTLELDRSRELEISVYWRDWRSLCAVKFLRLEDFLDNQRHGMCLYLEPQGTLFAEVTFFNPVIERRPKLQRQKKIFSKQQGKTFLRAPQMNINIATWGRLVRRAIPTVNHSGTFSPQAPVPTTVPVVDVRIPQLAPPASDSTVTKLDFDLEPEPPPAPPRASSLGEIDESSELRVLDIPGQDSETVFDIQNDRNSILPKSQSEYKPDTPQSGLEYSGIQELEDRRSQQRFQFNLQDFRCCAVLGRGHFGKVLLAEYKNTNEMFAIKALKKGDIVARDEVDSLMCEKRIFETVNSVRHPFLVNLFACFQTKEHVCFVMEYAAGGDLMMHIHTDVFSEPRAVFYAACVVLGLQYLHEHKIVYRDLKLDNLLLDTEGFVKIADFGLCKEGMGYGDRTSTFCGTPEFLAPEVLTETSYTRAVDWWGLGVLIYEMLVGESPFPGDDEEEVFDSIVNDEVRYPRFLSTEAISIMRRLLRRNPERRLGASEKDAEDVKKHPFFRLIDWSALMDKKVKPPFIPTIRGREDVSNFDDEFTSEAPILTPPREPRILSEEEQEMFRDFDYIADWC
Chain of UniProt P06454 (P06454 whole entry, looked up): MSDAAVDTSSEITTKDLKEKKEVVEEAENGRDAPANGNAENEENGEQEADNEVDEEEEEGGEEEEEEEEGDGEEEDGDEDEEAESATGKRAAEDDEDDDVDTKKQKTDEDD
Chain of UniProt Q9Y5K3 (Q9Y5K3 whole entry, looked up): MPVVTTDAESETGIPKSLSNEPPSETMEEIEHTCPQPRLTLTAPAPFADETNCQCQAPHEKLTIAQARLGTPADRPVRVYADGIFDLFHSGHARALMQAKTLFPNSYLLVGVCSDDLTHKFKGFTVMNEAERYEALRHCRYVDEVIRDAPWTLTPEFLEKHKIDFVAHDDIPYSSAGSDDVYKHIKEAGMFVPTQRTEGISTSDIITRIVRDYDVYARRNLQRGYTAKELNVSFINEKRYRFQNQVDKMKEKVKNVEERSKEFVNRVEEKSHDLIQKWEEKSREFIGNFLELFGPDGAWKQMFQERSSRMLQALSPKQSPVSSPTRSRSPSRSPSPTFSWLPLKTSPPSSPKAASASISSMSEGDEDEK
Chain of UniProt Q96A00 (Q96A00 whole entry, looked up): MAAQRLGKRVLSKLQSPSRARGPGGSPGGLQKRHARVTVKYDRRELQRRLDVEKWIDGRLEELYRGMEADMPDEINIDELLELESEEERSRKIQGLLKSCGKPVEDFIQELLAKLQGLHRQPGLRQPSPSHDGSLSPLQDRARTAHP
Chain of UniProt Q12974 (Q12974 whole entry, looked up): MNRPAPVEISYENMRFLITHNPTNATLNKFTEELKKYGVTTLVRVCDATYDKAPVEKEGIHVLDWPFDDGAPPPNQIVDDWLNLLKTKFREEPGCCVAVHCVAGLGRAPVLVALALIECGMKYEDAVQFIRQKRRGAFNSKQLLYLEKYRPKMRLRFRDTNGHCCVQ

Row | Target | log2 fold change
1 | PLIN2 (UniProt Q99541) | -0.014
2 | PCGF2 (UniProt P35227) | 0.065
3 | PRKAR1B (UniProt P31321) | 0.007
4 | PSMB6 (UniProt P28072) | 0.4 (active)
5 | PGGHG (UniProt Q32M88) | 0.008
6 | PTGFRN (UniProt Q9P2B2) | 0.07
7 | PLCL1 (UniProt Q15111) | 0.089
8 | PURA (UniProt Q00577) | 0.079
9 | PPT1 (UniProt P50897) | 0.048
10 | PKN2 (UniProt Q16513) | 0.085
11 | PTPMT1 (UniProt Q8WUK0) | 0.052
12 | PTMA (UniProt P06454) | -0.289
13 | POGLUT1 (UniProt Q8NBL1) | -0.106
14 | POLR2C (UniProt P19387) | 0.042
15 | PRPF38B (UniProt Q5VTL8) | 0.03
16 | PSMA3 (UniProt P25788) | -0.065
17 | PJA2 (UniProt O43164) | 0.169
18 | PTP4A2 (UniProt Q12974) | -0.157

Row | Target | log2 fold change
19 | PCYT1B (UniProt Q9Y5K3) | 0.027
20 | PPP1R14A (UniProt Q96A00) | -0.122
21 | PIK3CB (UniProt P42338) | 0.02
22 | POLD3 (UniProt Q15054) | -0.117
23 | PSMD11 (UniProt O00231) | -0.263 (active)
24 | PMM1 (UniProt Q92871) | 0.019
25 | PIP4P2 (UniProt Q8N4L2) | 0.011
26 | PIGT (UniProt Q969N2) | 0.002
27 | POLR2I (UniProt P36954) | 0.03
28 | PPP6R1 (UniProt Q9UPN7) | 0.038
29 | PRKCQ (UniProt Q04759) | -0.011
30 | POLR1A (UniProt O95602) | 0.005
31 | PRPSAP2 (UniProt O60256) | -0.017
32 | PSME4 (UniProt Q14997) | 0.271 (active)
33 | PPM1G (UniProt O15355) | 0.088
34 | PRKAR2B (UniProt P31323) | 0.044
35 | PKN1 isoform 2 (UniProt Q16512) | 0.002
36 | PRCP (UniProt P42785) | -0.025

Compound: CC(C)N(C[C@H]1O[C@@H](n2cnc3c(N)ncnc32)[C@H](O)[C@@H]1O)[C@H]1C[C@@H](CCc2nc3cc(C(C)(C)C)ccc3[nH]2)C1 [pinometostat]
Test: as above
Outline: as §1

Row | Target | log2 fold change
37 | PLIN2 (UniProt Q99541) | 0.007
38 | PCGF2 (UniProt P35227) | -0.075
39 | PRKAR1B (UniProt P31321) | 0.105
40 | PSMB6 (UniProt P28072) | -0.053
41 | PGGHG (UniProt Q32M88) | -0.054
42 | PTGFRN (UniProt Q9P2B2) | 0.002
43 | PLCL1 (UniProt Q15111) | 0.365
44 | PURA (UniProt Q00577) | 0.087
45 | PPT1 (UniProt P50897) | -0.036
46 | PKN2 (UniProt Q16513) | 0.141
47 | PTPMT1 (UniProt Q8WUK0) | 0.013
48 | PTMA (UniProt P06454) | -0.092
49 | POGLUT1 (UniProt Q8NBL1) | 0.026
50 | POLR2C (UniProt P19387) | 0.065
51 | PRPF38B (UniProt Q5VTL8) | -0.029
52 | PSMA3 (UniProt P25788) | -0.033
53 | PJA2 (UniProt O43164) | -0.005
54 | PTP4A2 (UniProt Q12974) | -0.044

Row | Target | log2 fold change
55 | PCYT1B (UniProt Q9Y5K3) | -0.011
56 | PPP1R14A (UniProt Q96A00) | -0.065
57 | PIK3CB (UniProt P42338) | -0.069
58 | POLD3 (UniProt Q15054) | -0.016
59 | PSMD11 (UniProt O00231) | 0.029
60 | PMM1 (UniProt Q92871) | -0.037
61 | PIP4P2 (UniProt Q8N4L2) | 0.012
62 | PIGT (UniProt Q969N2) | 0.045
63 | POLR2I (UniProt P36954) | -0.024
64 | PPP6R1 (UniProt Q9UPN7) | -0.047
65 | PRKCQ (UniProt Q04759) | 0.028
66 | POLR1A (UniProt O95602) | 0.07
67 | PRPSAP2 (UniProt O60256) | -0.003
68 | PSME4 (UniProt Q14997) | 0.068
69 | PPM1G (UniProt O15355) | -0.067
70 | PRKAR2B (UniProt P31323) | 0.108
71 | PKN1 isoform 2 (UniProt Q16512) | 0.057
72 | PRCP (UniProt P42785) | -0.006
